± gives the standard deviation of the averaged measurements. The full ranking holds about 33,000 sequences; the median of “E-score (rank enrichment, -0.5 to 0.5)” is about -0.0075, and the highest 2% start at about 0.23. This is one part of a sample in which the highest values are shown more often than they occur.
The sequences below were run on WT Max(13-93) synthetic (M65Nle) (assay: PBM 8-mer E-score (E-score (rank enrichment, -0.5 to 0.5)); higher = stronger preferential binding).
Description: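 Protein binding microarray (universal PBM chip covering all 10-mers in fixed probe flanks) with chemically synthesized human Max(13-93) bHLH-LZ analogs (not full-length Max) bearing noncanonical residues (hArg, Tha, Aib, Nle at 65) and aromatic Cys staples. Read-out per 8-mer (and its reverse complement): E-score (rank-based enrichment, -0.5 to 0.5) and Z-score of median probe intensity.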

| Sequence | PBM 8-mer E-score |
| --- | --- |
| ACAAAGAT | 0.0862 ± 0.049 |
| ATTTGTTA | 0.0868 ± 0.01 |
| CAAATTAC | 0.177 ± 0.062 |
| AATATACA | 0.246 ± 0.052 |
| ACATATGC | 0.0404 ± 0.029 |
| CATATAAG | 0.21 ± 0.012 |
| AGAACTGC | -0.0987 ± 0.0029 |
| ATCACGCG | 0.262 ± 0.0089 |
| GCTGATGA | -0.087 ± 0.06 |
| CAGTGTCG | -0.18 ± 0.018 |
| GGTTCCTA | -0.109 ± 0.046 |
| CAAACAGG | 0.0276 ± 0.019 |
| GTCGACAA | 0.0204 ± 0.0078 |
| ACATCACG | 0.0554 ± 0.057 |
| CTTAATTA | 0.0675 ± 0.075 |
| AAAGACAC | 0.279 ± 0.032 |
| TTACTAAA | 0.109 ± 0.064 |
| ACGTGTGC | 0.348 ± 0.0039 |
| GCGTGCCA | -0.0642 ± 0.045 |
| CTTCGCTC | -0.143 ± 0.067 |
| CGCCGTTC | -0.101 ± 0.024 |
| GGCTACCC | -0.19 ± 0.032 |

| Sequence | PBM 8-mer E-score |
| --- | --- |
| CTTACTAC | 0.08987 ± 0.00056 |
| GAGCGCTA | -0.0703 ± 0.047 |
| ATAATCAA | 0.15 ± 0.011 |
| AGGGCGTA | 0.122 ± 0.028 |
| ATACTGTG | 0.012 ± 0.036 |
| AAATCAAC | 0.129 ± 0.0028 |
| GTGTTAAC | 0.0845 ± 0.082 |
| CACGAGGC | 0.252 ± 0.079 |
| AAGTGGGA | 0.212 ± 0.0035 |
| ACATGAAT | 0.245 ± 0.071 |
| AAATTGTT | 0.0622 ± 0.024 |
| ACGCTAAA | -0.0749 ± 0.18 |
| ATATGTGC | 0.181 ± 0.014 |
| GGAAAAGA | 0.0579 ± 0.031 |
| AGGAAAAT | 0.102 ± 0.051 |
| AATAATTA | 0.237 ± 0.058 |
| CGTACAAC | 0.112 ± 0.047 |
| AAATAACG | 0.26 ± 0.0036 |
| CGCTTCCG | -0.206 ± 0.041 |
| AGTAGCTA | 0.178 ± 0.057 |
| CCATTGGG | -0.154 ± 0.1 |
| GTCATCAA | 0.0407 ± 0.073 |

| Sequence | PBM 8-mer E-score |
| --- | --- |
| ACTCGGTA | -0.0471 ± 0.064 |
| GGCGGGGA | 0.303 ± 0.031 |
| CACGCCTG | 0.0753 ± 0.081 |
| CAATGTGG | 0.133 ± 0.072 |
| ATTTTCGG | 0.129 ± 0.056 |
| AGATGACT | -0.172 ± 0.045 |
| ATACGCTC | 0.0772 ± 0.0077 |
| AACATAAC | 0.247 ± 0.07 |
| AGTCTGTG | -0.264 ± 0.097 |
| TGTTTAAA | 0.252 ± 0.09 |
| AGTCACAC | 0.0956 ± 0.0018 |
| GGTTATTA | 0.126 ± 0.0068 |
| CCTGCCGC | -0.2994 ± 0.0014 |
| CCTAAGCC | -0.125 ± 0.096 |
| AGTTTGTA | 0.074 ± 0.022 |
| ACAGGCGA | -0.138 ± 0.092 |
| AGCCCGTC | -0.151 ± 0.071 |
| GACGTGAA | -0.138 ± 0.057 |
| CACACATA | 0.0464 ± 0.029 |
| ACATTGTG | 0.26 ± 0.054 |
| GATAATCC | -0.0355 ± 0.034 |
| TACATGCA | 0.196 ± 0.084 |

| Sequence | PBM 8-mer E-score |
| --- | --- |
| AAATATAG | 0.238 ± 0.099 |
| ACAACGTC | -0.0474 ± 0.05 |
| ACATGATG | 0.0731 ± 0.012 |
| ATCGACAA | -0.0231 ± 0.046 |
| GGCGCCAC | -0.0393 ± 0.073 |
| CATCTTCG | -0.0197 ± 0.078 |
| AGCCGGAC | -0.207 ± 0.036 |
| TCGTGGAA | 0.163 ± 0.02 |
| ATATAGTG | 0.2556 ± 0.0011 |
| TATGCATA | 0.181 ± 0.037 |
| CTTCACCC | 0.151 ± 0.046 |
| CATCTCAA | 0.104 ± 0.017 |
| ATATTAGC | 0.124 ± 0.022 |
| CAAATCAC | 0.0214 ± 0.064 |
| TACTTGGA | 0.0409 ± 0.043 |
| CGTGCACA | 0.176 ± 0.0077 |
| AGTTTCAA | -0.0849 ± 0.1 |
| ACCACATG | 0.404 ± 0.012 |
| AGTAGAAA | 0.184 ± 0.098 |
| ATCACGTG | 0.481 ± 0.006 |

Source: the supplement of paper PMC12636033
